Measurements taken from PubChem BioAssay (NCATS).
Records with an inconclusive call do not appear. Activity calls are given as the source filed them. Calls come from the whole dose curve; as a rule, active = well fitted inhibition curve with a large enough effect; inconclusive = small, poorly fitted or top-dose-only effect; inactive = flat fitted curve, though single readings scatter.

How the values were obtained:
CRL-7250 = normal cell line; test: Cytotoxic Profiling of Annotated Libraries Using Quantitative High-Throughput Screening (AID 1296008); details: Five cell lines viability, CellTiter-Glo ATP luminescence, 48-72 h; max response: stronger effect = lower value; for max response: % is set by controls: 0 for no effect and ±100 for the full control effect
Summary of the method: (§1)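 Cytotoxicity was measured as CellTiter-Glo ATP luminescence, read after 10 min at room temperature. Compound treatment of the cells lasted 48 or 72 hr at 37 degrees Celsius in a qHTS format.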

HEK293 = test: as above; details: Five cell lines viability, CellTiter-Glo ATP luminescence, 48-72 h; max response: stronger effect = lower value
Summary of the method: as §1

HaCat [1] = test: as above; details: Five cell lines viability, CellTiter-Glo ATP luminescence, 48-72 h; max response: stronger effect = lower value
Summary of the method: as §1

KB-3-1 = test: as above; details: Five cell lines viability, CellTiter-Glo ATP luminescence, 48-72 h; max response: stronger effect = lower value
Summary of the method: as §1

NIH3T3 = test: as above; details: Five cell lines viability, CellTiter-Glo ATP luminescence, 48-72 h; max response: stronger effect = lower value
Summary of the method: as §1

HACAT [2] = test: qHTS assay to identify novel small-molecules to repurpose for Merkel cell carcinoma treatment (AID 1296009); details: MCC and control cell lines, CellTiter-Glo viability, 72 h; at 44.8 µM (top of the series) unless noted
Summary of the method: (§2)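 Cell viability measured by CellTiter-Glo following 72 hr compound treatment at 37 degree celsius, with NPC and MIPE libraries tested in 8- and 11-point concentration series.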

HEK293T = test: as above; details: MCC and control cell lines, CellTiter-Glo viability, 72 h; series mostly up to 44.8 µM
Summary of the method: as §2
Note: nearly all actives have a fitted effect of over 60% in size.

Cn1ccnc1CCOC(c1cc2nccc(C(=O)O)c2[nH]1)c1ccccc1Cl (stereo unspecified)
inactive: outcome (CRL-7250) | outcome (HEK293) | outcome (HaCat [1]) | max response (KB-3-1) 2.27% | max response (NIH3T3) 4.24% | outcome (HACAT [2]) | Potency (HEK293T)

CC1(C)C(O)CCC2(C)C1C(O)C=C1COC(=O)C12O (stereo unspecified)
inactive: max response (CRL-7250) 2.08% | outcome (HEK293) | outcome (HaCat [1]) | max response (KB-3-1) 5.78% | max response (NIH3T3) 0.735% | outcome (HACAT [2]) | Potency (HEK293T)

C=CC(C)(CC/C=C(\C)CC/C=C(\C)CC(O)/C=C(\C)C(=O)O)O[C@@H]1O[C@H](CO)[C@@H](O)[C@H](O)[C@H]1O[C@@H]1O[C@H](CO)[C@@H](O)[C@H](O)[C@H]1O (stereo partly specified)
inactive: outcome (CRL-7250) | outcome (HEK293) | outcome (HaCat [1]) | max response (KB-3-1) 5.27% | outcome (NIH3T3) | outcome (HACAT [2]) inactive [at 17.4 µM] | Potency (HEK293T)

C[C@@H]1O[C@@H](O[C@H]2[C@H](OC(C#N)c3ccc(O)cc3)O[C@H](CO)[C@@H](O)[C@@H]2O)[C@H](O)[C@H](O)[C@H]1O (stereo partly specified)
inactive: max response (CRL-7250) -7.05% | outcome (HEK293) | outcome (HaCat [1]) | outcome (KB-3-1) | outcome (NIH3T3) | outcome (HACAT [2]) inactive [at 17.4 µM] | Potency (HEK293T)

C1CCN2CC3C[C@@H](CN4CCCC[C@@H]34)[C@H]2C1
inactive: max response (CRL-7250) 3.38% | outcome (HEK293) | outcome (HaCat [1]) | max response (KB-3-1) 5.45% | max response (NIH3T3) -1.12% | outcome (HACAT [2]) | Potency (HEK293T)

CCCCNC(=O)[C@@H]1Cc2ccccc2N1C(=O)[C@@H](N)CC
inactive: max response (CRL-7250) -0.785% | outcome (HEK293) | outcome (HaCat [1]) | max response (KB-3-1) 6.18% | max response (NIH3T3) 3.92% | outcome (HACAT [2]) | Potency (HEK293T)

C=CC(C)(C)O[C@@H]1O[C@H](CO[C@@H]2OC[C@](O)(CO)[C@H]2O)[C@@H](O)[C@H](O)[C@H]1O
inactive: max response (CRL-7250) -2.3% | outcome (HEK293) | outcome (HaCat [1]) | outcome (KB-3-1) | outcome (NIH3T3) | outcome (HACAT [2]) | Potency (HEK293T)

CC(=O)OC(CSC1CCC(=O)OC(C)CCC(=O)C1)C(=O)O (stereo unspecified)
inactive: max response (CRL-7250) -6.05% | outcome (HEK293) | outcome (HaCat [1]) | outcome (KB-3-1) | outcome (NIH3T3) | outcome (HACAT [2]) | Potency (HEK293T)

CC1(C)CC2C3=CCC4C5(C)CCC(OC6OC(C(=O)O)C(O)C(O)C6OC6OC(CO)C(O)C(O)C6OC6OC(CO)C(O)C(O)C6O)C(C)(CO)C5CCC4(C)C3(C)CCC2(C)C(OC2OCC(O)C(OC3OC(CO)C(O)C(O)C3O)C2O)C1O (stereo unspecified)
inactive: max response (CRL-7250) 2.95% | outcome (HEK293) | outcome (HaCat [1]) | max response (KB-3-1) 5.61% | max response (NIH3T3) -17.3% | outcome (HACAT [2]) inactive [at 9.27 µM] | outcome (HEK293T) inactive [at 9.27 µM]

COC(=O)C1=CO[C@@H](O[C@@H]2O[C@H](COC(=O)/C=C/c3cc(OC)c(O)c(OC)c3)[C@@H](O)[C@H](O)[C@H]2O)[C@@H]2C(CO)=CC[C@H]12
inactive: max response (CRL-7250) -6.59% | outcome (HEK293) | outcome (HaCat [1]) | max response (KB-3-1) 1.62% | max response (NIH3T3) 0.53% | outcome (HACAT [2]) inactive [at 17.4 µM] | Potency (HEK293T)

O=C1CC(c2ccc([N+](=O)[O-])cc2)=NN1c1ccccc1
inactive: outcome (CRL-7250) | outcome (HEK293) | outcome (HaCat [1]) | max response (KB-3-1) 3.45% | max response (NIH3T3) 2.7% | outcome (HACAT [2]) | Potency (HEK293T)

CC(=O)OCC(=O)O[C@@H]1[C@H]2[C@@H](OC(=O)c3ccccc3)[C@@H](C)C[C@]2(O)[C@H](OC(C)=O)C2(C)[C@H]3CC(C)(C)C(=O)[C@@H]3CC1(OC(C)=O)[C@@H]2OC(C)=O (stereo partly specified)
inactive: max response (CRL-7250) -0.187% | outcome (HEK293) | outcome (HaCat [1]) | max response (KB-3-1) 9.67% | outcome (NIH3T3) | outcome (HACAT [2]) inactive [at 17.4 µM] | Potency (HEK293T)

COc1cc(C[C@H]2COC(=O)[C@@H]2Cc2ccc(O)c(OC)c2)ccc1O
inactive: outcome (CRL-7250) | outcome (HEK293) | outcome (HaCat [1]) | max response (KB-3-1) -4.79% | outcome (NIH3T3) | outcome (HACAT [2]) | Potency (HEK293T)

C=C1CCC2(OC1)OC1CC3C4CC=C5CC(O)CC(O[C@@H]6OC[C@@H](O)[C@H](O)[C@H]6O)C5(C)C4CCC3(C)C1(O)C2C (stereo partly specified)
inactive: outcome (CRL-7250) | outcome (HEK293) | outcome (HaCat [1]) | max response (KB-3-1) -0.359% | outcome (NIH3T3) | outcome (HACAT [2]) inactive [at 17.4 µM] | Potency (HEK293T)

NCCCC[C@H](NC(=O)[C@@H]1Cc2ccccc2CN1C(=O)CCC(=O)c1ccccc1)C(=O)NCC(c1ccccc1)c1ccccc1
inactive: outcome (CRL-7250) | outcome (HEK293) | outcome (HaCat [1]) | outcome (KB-3-1) | max response (NIH3T3) 3.99% | outcome (HACAT [2]) | Potency (HEK293T)

COc1cc(COC2OC(CO)C(O)C(O)C2O)cc(OC)c1O (stereo unspecified)
inactive: outcome (CRL-7250) | outcome (HEK293) | outcome (HaCat [1]) | outcome (KB-3-1) | outcome (NIH3T3) | outcome (HACAT [2]) | Potency (HEK293T)

C=C1C2(CCC(=O)OC2(C)C)CC(OC(=O)/C(C)=C/C)C2(C)C13OC14C(=O)OC(C)(C(=O)C12C(=O)OC4C)C3OC(C)=O (stereo unspecified)
inactive: outcome (CRL-7250) | outcome (HEK293) | outcome (HaCat [1]) | max response (KB-3-1) 6.83% | max response (NIH3T3) 4.63% | outcome (HACAT [2]) inactive [at 17.4 µM] | Potency (HEK293T)

CC(CCC1C(C(=O)O)=CC(=O)CC1(C)C)O[C@@H]1O[C@H](CO)[C@@H](O)[C@H](O)[C@H]1O (stereo partly specified)
inactive: max response (CRL-7250) 1.37% | outcome (HEK293) | outcome (HaCat [1]) | outcome (KB-3-1) | outcome (NIH3T3) | outcome (HACAT [2]) | Potency (HEK293T)
